Compound activity from PubChem.
SUMO1-SIM PPI: modulators of human SUMO1-mediated protein-protein interactions. P63165. 360,000 tested, 0.33% active. inhibition, % at 20 µM. SUMO1 binding to a labelled peptide, TR-FRET, 1 h; in the data active means inhibition above about 37%
Rin1-Abl PPI inh: human Rin1-Abl interaction inhibition; P00519+Q13671; TR-FRET Rin1/Abl binding, biochemical; inhibition, % at 7.35 µM; 360,000 tested, 0.4% active; AID 588664; in the data active means inhibition above about 5%, passing the limit was not always enough
ATG4B inhibitor: blocks human ATG4B protease cleavage of LC3 substrate. 340,000 tested, 0.51% active. ATG4B cleavage of LC3-PLA2, NBD-HPC fluorescence, 1 h. Q9Y4P1. inhibition, % at 8.33 µM; in the data active means inhibition above about 40%
Neddyl block: cullin neddylation inhibition; TR-FRET cullin neddylation, biochemical; inhibition, % at 25 µM; 360,000 tested, 0.58% active; in the data active means inhibition above about 36%
ATG4B confirm: confirmation of human ATG4B inhibitors. shares compounds with ATG4B inhibitor. ATG4B protease fluorescent substrate cleavage assay. inhibition, % at 8.33 µM. 320 tested, 92% active. AID 504757; in the data active means inhibition above about 39%
PLA2 counter: PLA2 (human) inhibition in ATG4B counter-screen | purified PLA2, NBD-C6-HPC fluorescence, 45 min | shares compounds with ATG4B inhibitor | 1,600 tested, 66% active | inhibition, % at 8.33 µM; in the data active means inhibition above about 50%
Starred values were filed as active, the others as inactive; . = no result shown. Hits are enriched below; roughly 1.7% of the tested compounds scored in any of these assays.

SMILES | SUMO1-SIM PPI | Rin1-Abl PPI inh | ATG4B inhibitor | Neddyl block | PLA2 counter | others
Cc1ccc(-c2nnc(Nc3ccc4c(c3)OCO4)c3ccccc23)cc1S(=O)(=O)NCCO | 6 | -6 | -6 | -10 | .
COc1ccc(CNc2ncnc3c2[nH]c2ccccc23)cc1 | 5 | -4 | 47* | 35 | 71*
CN1CCN(C2CN(Cc3cn(Cc4ccc(C(F)(F)F)cc4)nn3)S(=O)(=O)C2)CC1 (centres undefined) | 1 | . | . | 6 | .
Cc1cccc(NC(=O)COC(=O)CN2C(=O)c3ccccc3C2=O)c1C | -9 | 0 | . | -10 | .
CCCCOc1ccc(-c2cn3ccccc3n2)cc1[N+](=O)[O-] | -15 | -3 | 45* | 1 | 48
COc1ccc(C2=CCCC2)c(OC)c1 | 2 | 4 | -1 | 3 | .
N#Cc1c(N)[nH]c2ccc(Sc3ccccc3)cc12 | 29 | 0 | 41* | 1 | 40 | ATG4B confirm=68*
O=C(CN1CCNCC1)N1CCOCC1 | 0 | 0 | . | -2 | .
COCCCN1C(=O)C(CC(=O)NCCc2ccccn2)CC(C(=O)N2CCCCCC2)=C1C (centres undefined) | 4 | . | . | -2 | .
Cc1ccc(C(=O)Nc2ncc(Cc3ccccc3)s2)o1 | 1 | 1 | 43* | 12 | 64*
C=CCCC(=O)N1C[C@H]2CON(C)[C@H]2C[C@H]1c1ccc(N2CCCCC2)cc1 | -2 | -2 | . | -5 | .
Cc1c(C(=O)Nc2ccc(-c3nnc4n3CCCCC4)cc2)oc2c1ccc1ccccc12 | -2 | -1 | 45* | . | 60*
Cc1cccc(C)c1NC(=O)COC(=O)c1c2c(nc3ccccc13)/C(=C\c1ccc3c(c1)OCO3)CCC2 | -18 | -11 | 44* | -14 | 16
N#Cc1ccc(CSc2nnc(NC(=O)c3ccc(=O)[nH]c3)s2)cc1 | 5 | -1 | -1 | 8 | .
CCCCN(C=O)c1c(CC)nc2ccc(C(=O)N(C)Cc3ccco3)cn12 | 6 | -6 | . | 11 | .
Cc1ccccc1CSc1ccc(-c2ccc3c(c2)OCO3)nn1 | -1 | -1 | 45* | -12 | 27
COc1ccc(C2=NOC(Cn3nc(C(=O)NCc4cccc(C(F)(F)F)c4)cc3-c3ccccc3)C2)cc1 (centres undefined) | 3 | 1 | 67* | -24 | 82*
Cc1cccc(C)c1-n1nnnc1C(c1ccnc2ccccc12)N(C)Cc1ccccc1 (centres undefined) | 3 | . | . | 3 | .
Cc1nn(Cc2c(F)c(F)c(F)c(F)c2F)c(C)c1NC(=O)c1cccc(COc2ccccc2Cl)c1 | -6 | 1 | 63* | -1 | 56*
COc1ccc(CN2C[C@@H](CO)O[C@@H](n3cnc4c(NCc5cc(OC)c(OC)c(OC)c5)ncnc43)C2)cc1 | -4 | 0 | . | 4 | .
CCOC(=O)CSc1nc2ccccc2c(=O)n1CC1CCCC1 | 3 | 2 | 71* | 3 | 71*
Cc1ccc(S(=O)(=O)Oc2ccc(/C=C3/C(=N)N4C(=NC3=O)SN=C4S(C)(=O)=O)cc2)cc1 | 3 | 5 | 54* | -263 | 67*
COc1ccc(CCN2C(=S)N(C)C(=O)C2CC(=O)Nc2ccc(F)cc2)cc1 (centres undefined) | 3 | -2 | 43* | -9 | 56*
O=Cc1cc(N=Nc2ccccc2Cl)ccc1O | -16 | 1 | 56* | -12 | 77*
Cc1ccc(CS(=O)Cc2ccc(C(=O)NCc3ccccc3Cl)o2)cc1 (centres undefined) | 4 | 4 | 42* | 4 | 38
SMILES | SUMO1-SIM PPI | Rin1-Abl PPI inh | ATG4B inhibitor | Neddyl block | PLA2 counter | others
O=C(O)c1cc(O)c2c(c1)[C@H]([C@H]1c3cc(C(=O)O)cc(O)c3C(=O)c3c(O[C@@H]4O[C@H](CO)[C@@H](O)[C@H](O)[C@H]4O)cccc31)c1cccc(OC3O[C@H](CO)[C@@H](O)[C@H](O)[C@H]3O)c1C2=O (some centres undefined) | 116* | 12 | 95* | 4 | -12
COC(=O)C(C)N(C(=O)c1ccc(C(=O)c2ccccc2)cc1)c1c(C)cccc1C (centres undefined) | 1 | -2 | 57* | -64 | 47 | ATG4B confirm=58*
Fc1ccc(-c2ccc3c(c2)C2CC3CCN2Cc2ccc3c(c2)OCO3)cc1 (centres undefined) | 8 | 3 | 5 | 12 | .
C[C@@H]1CN([C@@H](C)CO)S(=O)(=O)c2ccc(-c3ccc(C#N)cc3)cc2O[C@@H]1CN(C)Cc1ccccn1 | 3 | -2 | . | 2 | .
CC1(C(=O)NCc2cccnc2)CCN1C(=O)c1cccc(F)c1 (centres undefined) | 1 | 0 | . | -3 | .
CCCCCC/C(C)=C1/SC(=S)NC1=O | -4 | 0 | 14 | -8 | .
CCCCCc1ccnc(CC(=O)c2ccc(OC)cc2)c1 | -3 | 1 | 2 | -4 | .
Cc1noc(C)c1NC(=O)N(C)C[C@@H]1OCc2cn(nn2)CCCC(=O)N([C@H](C)CO)C[C@H]1C | 5 | -2 | . | 14 | .
COc1ccc(CNC(=S)NC2CCCCC2)cc1 | 2 | 2 | 0 | -1 | .
